Read-out in experiment [1]: Tissue plasminogen activator (tPA), PLAT (gene 5327)
Description: BSK_BE3C_tPA: BioMAP Diversity Plus: BE3C Assay for Tissue plasminogen activator (tPA) Biomarker Activity (AID 2283041).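 For outcome: tPA level quantified by ELISA one day after compound addition.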 The following applies: primary human bronchial epithelial cells; actives raise or lower the signal. The method, boiled down:
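Using human lung primary bronchial epithelial cells, tPA was measured by ELISA 24 h after dosing; data fitted relative to DMSO.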

Read-out in experiment [2]: Interleukin-8 (IL8), CXCL8 (gene 3576)
Description: BSK_CASM3C_IL8: BioMAP Diversity Plus: CASM3C Assay for Interleukin-8 (IL8) Biomarker Activity (AID 2283042).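 Note: IL-8 protein level quantified by ELISA.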 The settings on record: primary human coronary artery smooth muscle cells; actives raise or lower the signal.

Read-out in experiment [3]: Human Leukocyte Antigen - DR isotype (HLADR), HLA-DRA (gene 3122)
Description: BSK_CASM3C_HLADR: BioMAP Diversity Plus: CASM3C Assay for Human Leukocyte Antigen - DR isotype (HLADR) Biomarker Activity (AID 2283043).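 Note: cell-surface HLA-DR protein level quantified by ELISA.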 The settings on record: primary human coronary artery smooth muscle cells; actives raise or lower the signal.

Read-out in experiment [4]: Macrophage colony-stimulating factor (MCSF), CSF1 (gene 1435)
Description: BSK_CASM3C_MCSF: BioMAP Diversity Plus: CASM3C Assay for Macrophage colony-stimulating factor (MCSF) Biomarker Activity (AID 2283044).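 Note: M-CSF protein amount quantified by ELISA after 24 h exposure.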 The following applies: primary human coronary artery smooth muscle cells; actives raise or lower the signal.

Read-out in experiment [5]: Low-density lipoprotein receptor (LDLR), LDLR (gene 3949)
Description: BSK_CASM3C_LDLR: BioMAP Diversity Plus: CASM3C Assay for Low-density lipoprotein receptor (LDLR) Biomarker Activity (AID 2283045).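 Note: LDLR protein level on the cell surface quantified by ELISA.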 The settings on record: primary human coronary artery smooth muscle cells; actives raise or lower the signal.

Read-out in experiment [6]: Monocyte Chemoattractant Protein-1 (MCP1), CCL2 (gene 6347)
Description: BSK_CASM3C_MCP1: BioMAP Diversity Plus: CASM3C Assay for Monocyte Chemoattractant Protein-1 (MCP1) Biomarker Activity (AID 2283046).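 Note: MCP-1 level quantified by ELISA 24 h after dosing.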 The following applies: primary human coronary artery smooth muscle cells; actives raise or lower the signal.

The nature of experiment [7]: BSK_CASM3C_Proliferation: Cell Proliferation Assessment in the BioMAP Diversity Plus: CASM3C Assay (AID 2283047).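 Note: sulforhodamine B total protein stain as relative cell number at 560 nm; sub-confluent cells exposed 48 h before staining; fitted both ways against DMSO so gain or loss of cell number.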 The settings on record: primary human coronary artery smooth muscle cells.
Read-out in experiment [8]: Monokine induced gamma interferon (MIG), CXCL9 (gene 4283)
Nature of the experiment: BSK_CASM3C_MIG: BioMAP Diversity Plus: CASM3C Assay for Monokine induced gamma interferon (MIG) Biomarker Activity (AID 2283048).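 Note: MIG protein level measured by ELISA.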 The following applies: primary human coronary artery smooth muscle cells; actives raise or lower the signal.

Read-out in experiment [9]: serum amyloid A (SAA), SAA1 (gene 6288)
Description: BSK_CASM3C_SAA: BioMAP Diversity Plus: CASM3C Assay for serum amyloid A (SAA) Biomarker Activity (AID 2283049).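 Note: SAA protein level quantified by ELISA.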 The settings on record: primary human coronary artery smooth muscle cells; actives raise or lower the signal.

Experiment [10] in a line: BSK_CASM3C_SRB: Viability Assessment in the BioMAP Diversity Plus: CASM3C Assay (AID 2283050).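 Note: total protein by SRB staining as cytotoxicity measure in parallel cultures; cells exposed to compound for 24 h.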 The settings on record: primary human coronary artery smooth muscle cells.
Read-out in experiment [11]: Thrombomodulin, THBD (gene 7056)
Nature of the experiment: BSK_CASM3C_Thrombomodulin: BioMAP Diversity Plus: CASM3C Assay for Thrombomodulin Biomarker Activity (AID 2283051).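 Note: thrombomodulin protein level measured by ELISA 24 h after dosing.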 The settings on record: primary human coronary artery smooth muscle cells; actives raise or lower the signal.

Read-out in experiment [12]: Tissue Factor, F3 (gene 2152)
Description: BSK_CASM3C_TissueFactor: BioMAP Diversity Plus: CASM3C Assay for Tissue Factor Biomarker Activity (AID 2283052).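 Note: cell surface tissue factor protein level read by ELISA.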 The settings on record: primary human coronary artery smooth muscle cells; actives raise or lower the signal.

Read-out in experiment [13]: Interferon-gamma inducible Protein 10 (IP10), CXCL10 (gene 3627)
Nature of the experiment: BSK_hDFCGF_IP10: BioMAP Diversity Plus: hDFCGF Assay for Interferon-gamma inducible Protein 10 (IP10) Biomarker Activity (AID 2283053). The settings on record: primary human foreskin fibroblasts; actives raise or lower the signal. The method, boiled down: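 Chemical-treated human skin fibroblasts (primary) were sampled at 24 h for IP-10 by ELISA. Both increases and decreases relative to DMSO were scored.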

Read-out in experiment [14]: Urokinase-type plasminogen activator receptor (uPAR), PLAUR (gene 5329)
Description: BSK_CASM3C_uPAR: BioMAP Diversity Plus: CASM3C Assay for Urokinase-type plasminogen activator receptor (uPAR) Biomarker Activity (AID 2283054).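 Note: cell-surface uPAR protein level quantified by ELISA.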 The following applies: primary human coronary artery smooth muscle cells; actives raise or lower the signal.

Read-out in experiment [15]: Vascular cell adhesion molecule 1 (VCAM1), VCAM1 (gene 7412)
Nature of the experiment: BSK_CASM3C_VCAM1: BioMAP Diversity Plus: CASM3C Assay for Vascular cell adhesion molecule 1 (VCAM1) Biomarker Activity (AID 2283055).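 Note: VCAM-1 protein level quantified by ELISA on the cells.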 The settings on record: primary human coronary artery smooth muscle cells; actives raise or lower the signal.

Read-out in experiment [16]: Collagen III, COL3A1 (gene 1281)
Nature of the experiment: BSK_hDFCGF_CollagenIII: BioMAP Diversity Plus: hDFCGF Assay for Collagen III Biomarker Activity (AID 2283056). The following applies: primary human foreskin fibroblasts; actives raise or lower the signal. The method, boiled down: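 ELISA read-out of collagen III from human skin fibroblast cultures sampled 24 h post-dosing. Values were derived by bidirectional fitting relative to the DMSO vehicle control.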

Read-out in experiment [17]: Epidermal growth factor receptor (EGFR), EGFR (gene 1956)
Description: BSK_hDFCGF_EGFR: BioMAP Diversity Plus: hDFCGF Assay for Epidermal growth factor receptor (EGFR) Biomarker Activity (AID 2283057). The settings on record: primary human foreskin fibroblasts; actives raise or lower the signal. The method, boiled down: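 Cell-based multiplexed assay in primary human foreskin fibroblasts. EGFR is read by ELISA 24 h after treatment and compared with DMSO controls.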

Read-out in experiment [18]: Interleukin-8 (IL8), CXCL8 (gene 3576)
Nature of the experiment: BSK_hDFCGF_IL8: BioMAP Diversity Plus: hDFCGF Assay for Interleukin-8 (IL8) Biomarker Activity (AID 2283058). The following applies: primary human foreskin fibroblasts; actives raise or lower the signal. The method, boiled down: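 Cells used are human skin primary fibroblasts. Chemical is added, cultures run 24 h, then IL-8 is quantified by ELISA, and gain or loss versus DMSO control is fitted in both directions.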

Experiment [19] is described as follows: BSK_hDFCGF_Proliferation: Cell Proliferation Assessment in the BioMAP Diversity Plus: hDFCGF Assay (AID 2283059).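 Note: curves fitted for both rise and fall of signal versus DMSO baseline.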 The following applies: primary human foreskin fibroblasts. The method, boiled down: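 Steps: dose primary human dermal fibroblasts (foreskin); […] fix in 10% TCA; stain with 0.1% SRB; read 560 nm; fit gain or loss of signal against DMSO.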

The structures appear in SMILES notation. Activity calls are given as the source filed them. Rule for the calls: active = hit-call score of the fitted dose curve at least 0.9, where 1 is the maximum; inactive = score below 0.9.

Data on six compounds can be found in PubChem BioAssay (EPA / NIEHS).

Regarding `CN(c1nccc(=O)[nH]1)C1CCN(c2nc3ccccc3n2Cc2ccc(F)cc2)CC1`, the outcome in experiment [1], in experiment [2], in experiment [3], in experiment [4], in experiment [5] and in experiment [6] was inactive. Also, the result in experiment [7], in experiment [8], in experiment [9], in experiment [10], in experiment [11] and in experiment [12] was inactive. In addition, the result in experiment [13], in experiment [14], in [15], in [16], in experiment [17] and in experiment [18] was inactive. The outcome in experiment [19] was inactive.
Take `c1ccc2cc(Nc3ccc(Nc4ccc5ccccc5c4)cc3)ccc2c1`: the outcome in [1], in experiment [2], in [3], in [4], in experiment [5] and in experiment [6] was inactive. Further, the result in experiment [7], in experiment [8], in experiment [9], in [10], in [11] and in experiment [12] was inactive. Also, the result in experiment [13], in [14], in [15], in experiment [16], in [17] and in experiment [18] was inactive. The outcome in experiment [19] was inactive.
The term AC50 denotes the concentration at which the activity in the assay is half-maximal. On to `CCC(C)c1cc([N+](=O)[O-])cc([N+](=O)[O-])c1OC(=O)OC(C)C` (centres undefined), for which the AC50 was 13.6 µM (active) in experiment [1]; 4.74 µM (active) in [2]; 13.7 µM (active) in experiment [3]; 32.7 µM (active) in experiment [4]; 31.8 µM (active) in [5]; 32.3 µM (active) in experiment [6]. For the same compound, the AC50 in experiment [7] is 29.7 µM (active); in experiment [8] it was 30.7 µM (active); in experiment [9] it was 34.1 µM (active); in experiment [10], 25.8 µM (active); in experiment [11], 36.8 µM (active); in experiment [12], 12.1 µM (active). For the same compound, the AC50 is 8.25 µM (active) in experiment [13]; 24.3 µM (active) in experiment [14]; 32.1 µM (active) in experiment [15]; 6.86 µM (active) in experiment [16]; 13.4 µM (active) in experiment [18]; 4.37 µM (active) in experiment [19]. The result in experiment [17] was inactive.
In the case of `C=C(C)C(=O)OCC(CC)(COC(=O)C(=C)C)COC(=O)C(=C)C`, the result in experiment [1], in experiment [2], in experiment [3], in experiment [4], in [5] and in experiment [7] was inactive. Further, the result in experiment [8], in [9], in experiment [10], in experiment [11], in experiment [14] and in experiment [15] was inactive. The result in experiment [16] and in experiment [18] was inactive. Moreover, the AC50 was 4.8 µM (active) in [6]; 8.08 µM (active) in [12]; 33.8 µM (active) in [13]; 31.7 µM (active) in experiment [17]; 26.5 µM (active) in experiment [19].
For the compound `CS(=O)(=O)OCCCCOS(C)(=O)=O`, the outcome in experiment [1], in [2], in experiment [3], in experiment [4], in experiment [5] and in experiment [6] was inactive. Besides, the result in [7], in experiment [8], in experiment [9], in [10], in [11] and in experiment [12] was inactive. For the same compound, the result in experiment [13], in [14], in experiment [15], in experiment [16], in experiment [17] and in experiment [18] was inactive. For the same compound, the result in [19] was inactive.
Consider `C[C@@H]1CCN(C(=O)[C@H](CCCN=C(N)N)NS(=O)(=O)c2cccc3c2NC[C@H](C)C3)[C@@H](C(=O)O)C1`, for which the outcome in [1], in [2], in experiment [3], in experiment [4], in [5] and in [6] was inactive. Besides, the result in [7], in experiment [8], in [9], in experiment [10], in experiment [11] and in experiment [12] was inactive. Besides, the result in experiment [13], in [14], in [15], in experiment [16], in [17] and in [18] was inactive. For the same compound, the outcome in experiment [19] was inactive.
